Values joined by “and” are separate entries in the source; they are usually repeats but may differ in a detail not shown here. Equal entries are not always repeated. Results filed as inconclusive are left out. Where a call stands in place of a potency, no number is given. Active and inactive are the calls of the source. Unless noted, calls come from the whole dose curve; as a rule, active = well fitted curve in the direction sought with a large enough effect in the repeat runs; inconclusive = weak or mixed curves; inactive = no such curve, though single readings can be large; an effect the other way counts as inactive or inconclusive.
Key:
[1] = molecular target: Estrogen receptor beta (Homo sapiens) (UniProt Q92731); assay: qHTS assay to identify small molecule agonists of the estrogen receptor beta (ER-beta) signaling pathway (AID 1259377; active = well fitted activation curve with a large enough effect in the signal ratio in the repeat runs, not every such curve was filed as active; the % refers to the signal ratio)
Estrogen receptor beta (Homo sapiens), sequence (Q92731 whole entry, looked up): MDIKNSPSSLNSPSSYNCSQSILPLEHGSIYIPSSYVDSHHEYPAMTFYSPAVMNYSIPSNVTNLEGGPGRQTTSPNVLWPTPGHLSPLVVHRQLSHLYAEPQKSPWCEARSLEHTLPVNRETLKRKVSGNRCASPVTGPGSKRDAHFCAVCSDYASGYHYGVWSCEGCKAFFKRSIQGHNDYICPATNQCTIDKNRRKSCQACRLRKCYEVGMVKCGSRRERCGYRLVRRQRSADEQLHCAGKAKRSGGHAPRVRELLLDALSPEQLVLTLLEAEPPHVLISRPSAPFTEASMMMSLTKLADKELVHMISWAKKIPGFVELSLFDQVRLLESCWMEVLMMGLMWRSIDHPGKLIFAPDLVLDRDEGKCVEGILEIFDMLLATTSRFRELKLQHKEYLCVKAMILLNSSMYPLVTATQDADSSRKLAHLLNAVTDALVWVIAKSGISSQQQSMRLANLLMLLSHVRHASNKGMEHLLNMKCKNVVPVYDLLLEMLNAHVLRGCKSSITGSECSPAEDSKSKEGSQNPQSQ
Summary of the method: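 In HEK293T cells bearing a UAS-beta-lactamase reporter under ER-beta control, DMSO-delivered compounds were incubated for 16 hr at 37C. Activity was detected as fluorescence 2 hours after LiveBLAzer B/G FRET substrate addition.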

[2] = molecular target: Estrogen receptor beta (Homo sapiens) (UniProt Q92731); assay: qHTS assay to identify small molecule antagonists of the estrogen receptor beta (ER-beta) signaling pathway (AID 1259378; active = well fitted inhibition curve with a large enough effect in the signal ratio in the repeat runs, not every such curve was filed as active; the % refers to the signal ratio; note: potency is the fitted concentration of half-maximal effect)
Summary of the method: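 Antagonist mode: compounds added to beta-lactamase reporter HEK293T ER-beta-UAS cells stimulated with E2 (1nM final), 16 hr at 37C. LiveBLAzer B/G FRET substrate, 2 hours room temperature, fluorescence read-out.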

[3] = qHTS assay to identify small molecule agonists of the estrogen receptor beta (ER-beta) signaling pathway - cell viability counter screen (AID 1259380); note: nearly all actives have a fitted effect of over 30% in size; note: potency is the fitted concentration of half-maximal effect
Summary of the method: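 Steps: plate ER-beta-UAS-bla HEK293T cells, rest 6 hr; add compounds in DMSO; incubate 16 hr at 37C, 5% CO2; add FRET substrate 2 hr; add CellTiter-Glo, wait 30 min at room temperature; read luminescence.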

[4] = molecular target: Androgen receptor (Homo sapiens) (UniProt P10275); assay: qHTS assay to identify small molecule agonists of the androgen receptor (AR) signaling pathway in the presence of an antagonist (AID 1259381; calls by dose curve; note: nearly all actives have a fitted effect of over 15% in size; note: potency is the fitted concentration of half-maximal effect)
Androgen receptor (Homo sapiens), sequence (P10275 whole entry, looked up): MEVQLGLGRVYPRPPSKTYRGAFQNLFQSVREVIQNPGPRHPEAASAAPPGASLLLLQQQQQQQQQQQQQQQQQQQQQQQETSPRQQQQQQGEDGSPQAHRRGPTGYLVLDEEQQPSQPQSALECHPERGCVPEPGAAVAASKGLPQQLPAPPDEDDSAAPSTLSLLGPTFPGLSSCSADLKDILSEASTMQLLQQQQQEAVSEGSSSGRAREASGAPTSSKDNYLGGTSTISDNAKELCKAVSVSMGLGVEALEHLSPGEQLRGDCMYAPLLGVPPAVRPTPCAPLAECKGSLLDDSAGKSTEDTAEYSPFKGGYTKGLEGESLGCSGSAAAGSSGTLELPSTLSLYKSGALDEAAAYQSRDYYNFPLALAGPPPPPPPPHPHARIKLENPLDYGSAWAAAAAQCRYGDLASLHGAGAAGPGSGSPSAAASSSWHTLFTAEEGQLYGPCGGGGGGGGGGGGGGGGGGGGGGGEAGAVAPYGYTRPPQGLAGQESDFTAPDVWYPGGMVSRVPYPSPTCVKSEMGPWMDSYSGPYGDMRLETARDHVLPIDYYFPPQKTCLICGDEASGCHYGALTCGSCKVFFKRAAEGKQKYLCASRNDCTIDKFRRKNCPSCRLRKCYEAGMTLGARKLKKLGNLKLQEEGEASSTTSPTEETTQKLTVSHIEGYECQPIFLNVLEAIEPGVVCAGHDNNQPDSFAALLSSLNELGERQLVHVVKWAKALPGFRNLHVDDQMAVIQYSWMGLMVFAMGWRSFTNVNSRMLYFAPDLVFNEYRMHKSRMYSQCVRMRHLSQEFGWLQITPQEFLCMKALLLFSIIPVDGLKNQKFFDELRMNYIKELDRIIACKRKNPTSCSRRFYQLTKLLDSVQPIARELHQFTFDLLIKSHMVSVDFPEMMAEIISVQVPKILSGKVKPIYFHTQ
Summary of the method: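 Reporter-gene luminescence from MDA-kb2 cells exposed 16hr at 37C (0% CO2) to 15-point compound titrations with 3.0uM final nilutamide as AR antagonist.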

[5] = molecular target: Estrogen receptor (Homo sapiens) (UniProt P03372); assay: qHTS assay to identify small molecule agonists of the estrogen receptor alpha (ER-alpha) signaling pathway in the presence of an antagonist (AID 1259383; calls by dose curve; note: top concentration of the series differs between compounds; nearly all actives have a fitted effect of over 15% in size)
Estrogen receptor (Homo sapiens), sequence (P03372 whole entry, looked up): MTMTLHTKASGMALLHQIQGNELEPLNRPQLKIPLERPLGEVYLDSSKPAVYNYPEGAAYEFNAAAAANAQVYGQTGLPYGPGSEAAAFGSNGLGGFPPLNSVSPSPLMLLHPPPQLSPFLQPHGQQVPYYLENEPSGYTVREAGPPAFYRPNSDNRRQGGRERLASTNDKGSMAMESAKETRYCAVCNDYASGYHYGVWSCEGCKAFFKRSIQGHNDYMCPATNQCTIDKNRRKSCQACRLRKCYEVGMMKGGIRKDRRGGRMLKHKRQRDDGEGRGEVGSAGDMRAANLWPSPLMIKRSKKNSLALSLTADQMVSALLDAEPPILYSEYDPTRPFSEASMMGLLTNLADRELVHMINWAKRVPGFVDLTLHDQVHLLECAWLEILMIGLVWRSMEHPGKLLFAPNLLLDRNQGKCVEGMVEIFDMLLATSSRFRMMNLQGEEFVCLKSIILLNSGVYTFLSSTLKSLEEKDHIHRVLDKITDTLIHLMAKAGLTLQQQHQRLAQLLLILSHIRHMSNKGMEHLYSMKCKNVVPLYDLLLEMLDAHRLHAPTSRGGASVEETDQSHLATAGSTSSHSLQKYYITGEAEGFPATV
Summary of the method: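 Readout was ERE-driven luciferase luminescence in VM7Luc4E2 cells, which express full-length ER-alpha endogenously. Compounds were tested at 15 concentrations for 22hr alongside 10.0nM ICI-182,780 (final concentration).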

[6] = qHTS assay to identify small molecule agonists or antagonists of the thyroid stimulating hormone receptor (TSHR) signaling pathway - wild type cell line counter screen (AID 1259384; calls by dose curve)
Summary of the method: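 Counter screen in untransfected Hek293: compounds (15-point titration, triplicate) plus phosphodiesterase inhibitor Ro20-1724 added after 18 h plating; 30 min RT. Intracellular cAMP via competitive d2/cryptate immunoassay, 1 h incubation.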

[7] = molecular target: Thyrotropin receptor (Homo sapiens) (UniProt P16473); assay: qHTS assay to identify small molecule antagonists of the thyroid stimulating hormone receptor (TSHR) signaling pathway (AID 1259385; calls by dose curve; note: nearly all actives have a fitted effect of over 20% in size)
Thyrotropin receptor (Homo sapiens), sequence (P16473 whole entry, looked up): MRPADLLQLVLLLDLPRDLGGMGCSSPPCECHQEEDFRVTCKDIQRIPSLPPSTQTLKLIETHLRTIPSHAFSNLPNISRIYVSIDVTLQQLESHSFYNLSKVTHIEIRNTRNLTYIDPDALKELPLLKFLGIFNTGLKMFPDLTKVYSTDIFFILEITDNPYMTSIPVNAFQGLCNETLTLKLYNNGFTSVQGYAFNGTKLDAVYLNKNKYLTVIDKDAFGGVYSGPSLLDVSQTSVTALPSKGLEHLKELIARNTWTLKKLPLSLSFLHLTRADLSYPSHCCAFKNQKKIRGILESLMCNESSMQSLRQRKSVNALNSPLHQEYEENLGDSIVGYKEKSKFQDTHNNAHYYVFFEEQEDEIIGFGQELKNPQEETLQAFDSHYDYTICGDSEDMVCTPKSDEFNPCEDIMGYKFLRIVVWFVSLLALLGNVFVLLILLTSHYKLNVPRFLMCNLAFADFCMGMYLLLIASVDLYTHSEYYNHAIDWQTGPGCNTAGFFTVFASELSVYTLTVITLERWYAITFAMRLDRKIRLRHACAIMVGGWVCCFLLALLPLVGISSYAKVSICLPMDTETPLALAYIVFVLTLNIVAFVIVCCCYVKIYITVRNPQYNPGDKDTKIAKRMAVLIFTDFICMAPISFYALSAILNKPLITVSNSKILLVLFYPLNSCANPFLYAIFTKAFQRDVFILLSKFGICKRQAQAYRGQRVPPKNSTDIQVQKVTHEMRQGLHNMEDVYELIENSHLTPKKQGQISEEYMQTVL
Summary of the method: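 Antagonist mode: compound-treated TSHR-expressing HEK293 cells were stimulated with 1.5 ng/mL TSH (final) in presence of Ro20-1724 for 30 min at RT. HTRF cAMP detection after 1 h; each compound tested at 15 concentrations, triplicate.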

[8] = qHTS assay to identify small molecule agonists of the estrogen receptor alpha (ER-alpha) signaling pathway in the presence of an antagonist - cell viability counter screen (AID 1259386);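 note: series mostly up to about 92 µM; cells exposed to compounds for 22 h at 37 °C before the viability read; nearly all actives have a fitted effect of over 30% in size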
Summary of the method: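 In this counter screen, compound effects on VM7Luc4E2 viability were tested in the presence of the antagonist ICI-182,780 at 10.0nM final. Compounds were dosed at 15 concentrations, exposure lasted 22hr, and the CellTiter-Fluor signal was read.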

[9] = molecular target: Progesterone receptor (Homo sapiens) (UniProt P06401); assay: qHTS assay to identify small molecule agonists of the progesterone receptor (PR) signaling pathway (AID 1346784; calls by dose curve; note: nearly all actives have a fitted effect of over 30% in size; note: potency is the fitted concentration of half-maximal effect)
Progesterone receptor (Homo sapiens), sequence (P06401 whole entry, looked up): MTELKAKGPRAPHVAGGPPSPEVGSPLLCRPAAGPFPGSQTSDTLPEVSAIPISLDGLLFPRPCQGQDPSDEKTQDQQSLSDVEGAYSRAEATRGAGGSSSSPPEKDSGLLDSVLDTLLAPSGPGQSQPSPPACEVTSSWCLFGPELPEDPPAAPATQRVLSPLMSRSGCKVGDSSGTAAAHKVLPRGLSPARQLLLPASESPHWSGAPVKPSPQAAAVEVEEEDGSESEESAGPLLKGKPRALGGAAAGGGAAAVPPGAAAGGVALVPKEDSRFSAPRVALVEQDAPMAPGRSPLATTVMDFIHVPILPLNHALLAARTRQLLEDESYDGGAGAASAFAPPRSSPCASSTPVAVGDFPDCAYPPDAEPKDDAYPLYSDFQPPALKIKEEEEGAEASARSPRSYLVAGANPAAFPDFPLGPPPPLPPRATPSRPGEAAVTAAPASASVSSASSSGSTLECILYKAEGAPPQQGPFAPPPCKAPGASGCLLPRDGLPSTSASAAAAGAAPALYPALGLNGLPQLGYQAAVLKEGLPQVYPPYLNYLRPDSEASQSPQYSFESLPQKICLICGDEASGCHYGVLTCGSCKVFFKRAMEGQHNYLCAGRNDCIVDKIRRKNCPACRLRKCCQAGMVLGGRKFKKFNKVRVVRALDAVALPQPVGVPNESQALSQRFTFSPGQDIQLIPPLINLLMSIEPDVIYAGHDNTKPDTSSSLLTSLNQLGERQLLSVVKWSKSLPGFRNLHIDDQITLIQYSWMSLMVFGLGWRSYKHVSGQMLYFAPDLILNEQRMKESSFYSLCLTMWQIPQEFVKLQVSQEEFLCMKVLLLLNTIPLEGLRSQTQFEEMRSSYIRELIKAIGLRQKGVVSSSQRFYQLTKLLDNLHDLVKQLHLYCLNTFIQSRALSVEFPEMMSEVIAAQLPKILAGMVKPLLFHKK
Summary of the method: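 Using charcoal-stripped serum (2%) to limit endogenous steroids, PR-UAS-bla HEK 293T cells received compounds for 16 hr at 37C after 6 hr plating; beta-lactamase FRET fluorescence was recorded following 2 hr substrate loading at room temperature.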

[10] = molecular target: Progesterone receptor (Homo sapiens) (UniProt P06401); assay: qHTS assay to identify small molecule antagonists of the progesterone receptor (PR) signaling pathway (AID 1346795; active = well fitted inhibition curve with a large enough effect in the signal ratio in the repeat runs, not every such curve was filed as active; the % refers to the signal ratio; note: potency is the fitted concentration of half-maximal effect)
Summary of the method: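 Inhibition of R5020-induced (1 nM final) beta-lactamase reporter signal in PR-UAS-bla HEK293T cells was scored by FRET fluorescence after overnight (16 hr) compound treatment.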

[11] = qHTS assay to identify small molecule antagonists of the progesterone receptor (PR) signaling pathway - cell viability counter screen (AID 1346798); note: series mostly up to about 92 µM; nearly all actives have a fitted effect of over 50% in size
Summary of the method: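 ATP content as viability readout: CellTiter-Glo luminescence, 30 min room temperature, in PR-UAS-bla HEK293T cells after 16 hr compound/R5020 treatment at 37C and 5% CO2.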

[12] = qHTS assay to identify small molecule agonists of the TGF-beta/Smad signaling pathway (AID 1346859; active = well fitted activation curve with a large enough effect in the signal ratio in the repeat runs, not every such curve was filed as active; the % refers to the signal ratio; note: series mostly up to about 77 µM)
Summary of the method: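 Stable Smad binding element-beta-lactamase HEK 293T cells; 5 hr compound exposure at 37 C under 5% CO2; 2 hr room-temperature substrate step; fluorescence excited at 405 nm, collected at 460 nm and 530 nm.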

[13] = Human pregnane X receptor (PXR) small molecule agonists, qHTS cell viability counter screen (AID 1346977); note: nearly all actives have a fitted effect of over 50% in size
Summary of the method: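 Readout is CellTiter-Fluor fluorescence from PXR-Luc HepG2 cells. Plated cells rested 5hr, then were treated with compounds for 24hr at 37C and 5% CO2, with reagent present during the last hour.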

[14] = qHTS assay to identify small molecule agonists of the androgen receptor (AR) signaling pathway in the presence of an antagonist - cell viability counter screen (AID 1259379);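 note: MDA-kb2 human breast cancer cells carrying an MMTV luciferase reporter; series mostly up to about 92 µM; nearly all actives have a fitted effect of over 25% in size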
Summary of the method: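 Nilutamide-containing (3.0uM final) MDA-kb2 cultures, 3,000 cells/well, were treated with compounds across 15 concentrations. After 16 hr at 37C with no CO2, cell viability was determined by CellTiter-Fluor fluorescence in the luciferase assay wells.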

[15] = qHTS assay to identify small molecule antagonists of the estrogen receptor beta (ER-beta) signaling pathway - cell viability counter screen (AID 1259382);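 note: HEK293T cells carrying ER-beta-UAS-bla reporter stimulated with estradiol; series mostly up to about 92 µM; nearly all actives have a fitted effect of over 55% in size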
Summary of the method: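 Viability is scored by CellTiter-Glo luminescence (30 min, room temperature) in ER-beta-UAS-bla HEK293T wells already read for reporter fluorescence. Compound exposure lasts 16 hr at 37C alongside 1nM 17-beta-estradiol in charcoal-stripped serum medium.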

[16] = qHTS assay to identify small molecule agonists of the progesterone receptor (PR) signaling pathway - cell viability counter screen (AID 1346799; calls by dose curve; note: nearly all actives have a fitted effect of over 45% in size)
Summary of the method: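 Cytotoxicity in PR-bla HEK293T cells: 16 h compound, 37C; CellTiter-Glo added post-FRET read; luminescence after 30 min RT.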

[17] = qHTS assay to identify small molecule antagonists of the TGF-beta/Smad signaling pathway - cell viability counter screen (AID 1346824); note: nearly all actives have a fitted effect of over 50% in size
Summary of the method: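 Cytotoxicity counter-screen run in the same wells as the beta-lactamase Smad reporter read: CellTiter-Glo luminescence after 30 min at room temperature. HEK 293T SBE-bla cells had 5 hr compound exposure at 37 C with TGF-beta1 (0.25 ng/mL stock).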

[18] = qHTS assay to identify small molecule agonists of the TGF-beta/Smad signaling pathway - cell viability counter screen (AID 1346829); note: top concentration of the series differs between compounds; nearly all actives have a fitted effect of over 45% in size
Summary of the method: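 SBE-bla HEK 293T cells plated overnight, compound exposure 5 hr at 37 C. Viability read in the same wells by CellTiter-Glo luminescence after 30 min at room temperature, following the beta-lactamase read.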

[19] = molecular target: Thyrotropin-releasing hormone receptor (Homo sapiens) (UniProt P34981); assay: qHTS assay to identify small molecule antagonists of the thyrotropin-releasing hormone receptor (TRHR) signaling pathway (AID 1346877; active = well fitted inhibition curve with a large enough effect in the repeat runs, not every such curve was filed as active; note: series mostly up to about 51 µM)
Thyrotropin-releasing hormone receptor (Homo sapiens), sequence (P34981 whole entry, looked up): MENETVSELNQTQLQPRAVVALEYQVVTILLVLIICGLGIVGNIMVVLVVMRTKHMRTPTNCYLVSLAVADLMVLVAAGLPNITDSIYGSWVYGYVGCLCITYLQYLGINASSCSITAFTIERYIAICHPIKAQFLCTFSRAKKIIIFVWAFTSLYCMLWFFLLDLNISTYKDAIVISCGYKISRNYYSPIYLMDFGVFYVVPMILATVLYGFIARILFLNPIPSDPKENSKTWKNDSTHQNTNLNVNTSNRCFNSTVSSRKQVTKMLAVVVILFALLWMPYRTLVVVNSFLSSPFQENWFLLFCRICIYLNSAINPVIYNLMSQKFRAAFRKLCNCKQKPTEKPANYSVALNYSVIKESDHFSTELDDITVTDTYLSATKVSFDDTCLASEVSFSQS
Summary of the method: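 Kinetic fluorescence (3 min, 1 s resolution) following stimulation with TRH at 1 nM final; HEK293 cells bearing human TRHR; 5 min compound preincubation at RT; concentration-response over 15 points, triplicates.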

[20] = molecular target: Thyrotropin-releasing hormone receptor (Homo sapiens) (UniProt P34981); assay: qHTS assay to identify small molecule agonists of the thyrotropin-releasing hormone receptor (TRHR) signaling pathway (AID 1346891; calls by dose curve;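 note: HEK293 cells expressing TRHR with calcium dye readout; series mostly up to about 58 µM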)
Summary of the method: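 In 1536-format, 1500 TRHR-Hek293 cells per well grew 18 h, took up calcium dye for 2 h at 37 °C, received compound, and were read kinetically; 15-point titrations, triplicates.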

SMILES | Potency [1] | Potency [2] | Potency [3] | Potency [4] | Potency [5] | Potency [6] | Potency [7] | Potency [8] | Potency [9] | Potency [10] | Potency [11] | outcome [12] | Potency [13] | Potency [14] | Potency [15] | Potency [16] | Potency [17] | Potency [18] | Potency [19] | Potency [20]
CN(Cc1cnc2nc(N)nc(N)c2n1)c1ccc(C(=O)N[C@@H](CCC(=O)O)C(=O)O)cc1 | inactive | inactive | 172 nM (active) and 133 nM (active) | inactive | inactive | inactive | inactive | inactive | inactive | 133 nM (active) | inactive | inactive | inactive | – | – | – | – | – | – | –
C=CC(=O)OCCCC | inactive | inactive | inactive | – | – | inactive | inactive | inactive | inactive | inactive | – | inactive | inactive | inactive | inactive | inactive | inactive | inactive | inactive | inactive
COC(=O)CC(=O)OC | inactive | inactive | inactive | – | inactive | inactive | inactive | inactive | inactive | inactive | – | inactive | inactive | – | inactive | inactive | – | inactive | inactive | inactive
c1ccc2c(c1)ccc1ncccc12 | inactive | inactive | inactive | inactive | inactive | inactive | inactive | inactive | inactive | – | – | inactive | inactive | inactive | inactive | inactive | inactive | inactive | inactive | inactive
O=S1(=O)CCCO1 | inactive | inactive | inactive | – | inactive | inactive | inactive | inactive | inactive | inactive | – | inactive | inactive | inactive | – | inactive | inactive | inactive | – | –
CC(C)=CCO | inactive | inactive | inactive | – | inactive | inactive | inactive | inactive | inactive | inactive | – | inactive | inactive | inactive | inactive | inactive | – | inactive | inactive | inactive
CC(=O)[C@H]1CC[C@H]2[C@@H]3CC=C4C[C@@H](O)CC[C@]4(C)[C@H]3CC[C@]12C | inactive | 1880 nM (active) | – | – | inactive | inactive | inactive | inactive | 4850 nM (active) | inactive | – | inactive | inactive | inactive | inactive | inactive | inactive | inactive | – | –
CN(C)/N=N/c1nc[nH]c1C(N)=O | inactive | inactive | inactive | – | inactive | inactive | inactive | inactive | inactive | inactive | inactive | inactive | inactive | inactive | inactive | inactive | – | inactive | inactive | inactive
C=C1C[C@H]2[C@@H]3C=C(C)C4=CC(=O)CC[C@]4(C)[C@H]3CC[C@]2(C)[C@@]1(OC(C)=O)C(C)=O | inactive | inactive | inactive | 39.4 nM (active) and 59.6 nM (active) | – | – | – | inactive | – | inactive | – | inactive | inactive | inactive | inactive | – | inactive | inactive | inactive | inactive
O=C(O)COCCN1CCN(C(c2ccccc2)c2ccc(Cl)cc2)CC1 (configuration not stated) | inactive | inactive | inactive | – | – | inactive | inactive | inactive | inactive | inactive | – | inactive | inactive | inactive | – | – | – | inactive | inactive | inactive
CCc1cccc2c3c([nH]c12)C(CC)(CC(=O)O)OCC3 (configuration not stated) | inactive | inactive | inactive | inactive | inactive | inactive | inactive | inactive | inactive | inactive | inactive | inactive | inactive | inactive | inactive | – | inactive | inactive | – | –
C=CCOC(=O)C(=C)C | inactive | inactive | inactive | – | – | inactive | inactive | inactive | inactive | inactive | inactive | inactive | inactive | inactive | inactive | inactive | – | inactive | inactive | inactive
[O-]/[N+](=N\O)c1ccccc1 | inactive | inactive | inactive | – | inactive | inactive | inactive | inactive | inactive | – | inactive | inactive | inactive | inactive | inactive | inactive | – | inactive | inactive | inactive
COc1ccc(C(=O)c2ccccc2O)c(O)c1 | inactive | inactive | inactive | – | – | inactive | inactive | inactive | inactive | 27.2 µM (active) and 23.7 µM (active) | inactive | inactive | inactive | inactive | – | inactive | inactive | inactive | inactive | inactive
Brc1nc2ccccc2s1 | inactive | inactive | inactive | – | – | inactive | inactive | inactive | inactive | inactive | inactive | inactive | inactive | inactive | inactive | – | inactive | inactive | inactive | inactive

Source: PubChem BioAssay (Tox21)
